RTF Ca sens act – increases calcium sensitivity of human cardiac regulated thin filaments; P19429+P45379; IANBD-labeled TnC RTF fluorescence at EC20 calcium; 0% EC20 calcium, 100% full calcium; activation, % at 7.2 µM; 0.24% of 340,000 active; AID 493008;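 active = activation above the mean over all tested compounds plus 3 SD, cut at about 30% in these data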;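 note: rise in fluorescence read as greater calcium sensitivity of cardiac thin filaments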
eLon inh – inhibitors of E. coli Lon protease; purified E. coli Lon protease, fluorescence polarization; inhibition, % at 7.94 µM; 0.42% of 360,000 active; AID 602123; in the data active = inhibition above about 13%, passing the limit was not always enough
LANA-H2B inh – blocks KSHV LANA binding to histone H2A/H2B; Q9QR71; cell-free LANA-H2A/H2B peptide, fluorescence polarization; inhibition, % (test concentration not listed); 0.6% of 320,000 active; AID 2629; in the data active = inhibition mostly above about 10%, no sharp cut-off; inactive = mostly below about 6.7%
Target sequence (Q9QR71 whole entry, looked up): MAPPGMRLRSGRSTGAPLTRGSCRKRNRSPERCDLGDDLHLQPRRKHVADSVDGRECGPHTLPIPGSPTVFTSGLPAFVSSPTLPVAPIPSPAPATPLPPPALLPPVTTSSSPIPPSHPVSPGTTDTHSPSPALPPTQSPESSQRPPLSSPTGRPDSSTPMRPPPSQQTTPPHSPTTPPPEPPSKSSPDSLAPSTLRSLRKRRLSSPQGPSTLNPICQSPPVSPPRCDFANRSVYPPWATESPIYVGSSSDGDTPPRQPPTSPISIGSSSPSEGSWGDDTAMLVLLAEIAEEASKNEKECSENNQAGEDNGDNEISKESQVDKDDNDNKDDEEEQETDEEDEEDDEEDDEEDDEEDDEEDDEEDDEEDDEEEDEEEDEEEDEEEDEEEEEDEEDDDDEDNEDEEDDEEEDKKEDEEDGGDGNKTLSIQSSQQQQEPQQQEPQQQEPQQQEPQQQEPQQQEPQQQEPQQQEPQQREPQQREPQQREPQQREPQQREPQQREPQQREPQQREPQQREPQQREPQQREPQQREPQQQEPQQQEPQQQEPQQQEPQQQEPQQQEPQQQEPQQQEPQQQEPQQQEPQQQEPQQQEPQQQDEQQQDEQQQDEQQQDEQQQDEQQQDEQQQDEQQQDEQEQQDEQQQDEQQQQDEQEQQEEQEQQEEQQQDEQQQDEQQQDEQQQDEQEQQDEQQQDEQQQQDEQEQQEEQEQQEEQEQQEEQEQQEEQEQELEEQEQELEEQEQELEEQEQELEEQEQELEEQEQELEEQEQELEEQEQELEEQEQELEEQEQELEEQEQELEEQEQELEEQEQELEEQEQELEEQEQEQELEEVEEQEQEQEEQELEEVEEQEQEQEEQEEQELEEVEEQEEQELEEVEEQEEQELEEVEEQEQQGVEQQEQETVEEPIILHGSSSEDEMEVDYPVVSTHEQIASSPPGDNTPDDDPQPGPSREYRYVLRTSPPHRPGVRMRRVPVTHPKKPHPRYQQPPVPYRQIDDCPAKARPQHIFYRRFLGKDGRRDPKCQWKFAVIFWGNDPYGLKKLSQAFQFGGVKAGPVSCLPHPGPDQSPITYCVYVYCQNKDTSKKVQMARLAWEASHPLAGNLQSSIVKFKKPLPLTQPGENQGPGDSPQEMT
Keap1-Nrf2 PPI – Keap1-Nrf2 (human) interaction inhibition; Keap1 Kelch-Nrf2 peptide fluorescence polarization, 1536-well; inhibition, % at 9.4 µM; 0.15% of 340,000 active; in the data active = inhibition above about 12%;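 note: human Keap1 Kelch domain with fluorescein labeled Nrf2 9mer peptide probe; higher means more block of Keap1 binding to Nrf2 peptide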
Cardiac RTF inh – cardiac RTF calcium desensitization; inhibition, % at 7.15 µM; P19429+P45379; IANBD-labeled cardiac RTF, Ca2+ fluorescence; AID 493244; 0.12% of 340,000 active;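 active = inhibition above the mean inhibition of all tested compounds plus 3 SD, cut at about 17% in these data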;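 note: assay run at fixed EC70 calcium of 1.6 mM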
LANA DNA inh – blocks KSHV LANA C-terminal domain binding to DNA | AID 504423 | 0.078% of 340,000 active | inhibition, % at 9 µM | MBP-C-LANA/FAM-LBS DNA binding, fluorescence polarization;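 active = highest replicate inhibition at or above 60% at 9 µM, even if other replicates fall short; inactive = all replicates below 60% inhibition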
eLon confirm – confirmation of E. coli Lon protease inhibitors; shares compounds with eLon inh; purified E. coli Lon, fluorescence polarization; inhibition, % at 7.94 µM; 31% of 1,400 active; AID 602230; in the data active = inhibition above about 16%
Large screens that a line does not name were inactive (follow-up assays come after a bar, where shown). In the library only some 1.3% were active in any assay of this set; here they are far more common.

O=C(CS(=O)(=O)c1ccccc1)Nc1ccc(S(=O)(=O)Nc2ncccn2)cc1	none
COc1ccc(NC(=O)Nc2nccs2)cc1	eLon inh 16.5 | eLon confirm inactive
CNC(=O)C(=O)NCCC1CCCCN1S(=O)(=O)c1cccs1 (stereo unspecified)	none
CC1=C(C(=O)c2ccccc2)C(c2cccc([N+](=O)[O-])c2)NC(=S)N1 (stereo unspecified)	eLon inh 26.4 | eLon confirm inactive
Cn1ccc2c(N3CCCC3)cc3c(c21)C1CCC3O1 (stereo unspecified)	eLon inh 30.2 (no result: RTF Ca sens act, LANA-H2B inh, Keap1-Nrf2 PPI, Cardiac RTF inh, LANA DNA inh) | eLon confirm inactive
CCn1c(CSc2nnc(-c3ccncc3)n2CCOC)nc2cc(C(=O)O)ccc21	none
CCCn1c(C(C)Nc2nc(C)cs2)nc2cc(Cl)c(Cl)cc21 (stereo unspecified)	eLon inh 116 | eLon confirm inactive
CCC(C)(C)n1nnnc1C(C(C)C)N(Cc1ccco1)Cc1cc2cc3c(cc2[nH]c1=O)OCO3 (stereo unspecified)	eLon inh 36.0 | eLon confirm 52.1
COC(=O)c1cc2c(C)cc3ccc(C)cn3c-2c1C(=O)OC	eLon inh 40 | eLon confirm 78
CC[C@]12c3[nH]c4ccccc4c3CCN1C(=O)C(CC(=O)NCc1ccco1)C[C@@H]2C(=O)N1CCN(C(=O)C2CC2)CC1 (stereo partly specified)	none
Oc1ccc(NC(=S)N=Nc2c(O)[nH]c3ccccc23)cc1	eLon inh 18.1 | eLon confirm 20.9
COc1ccc(S(=O)(=O)N2C3CCC2CC(NC(=O)NC2CCCCC2)C3)cc1 (stereo unspecified)	eLon inh 82.0 | eLon confirm inactive
O=C(O)c1ccc2c(c1)C(=O)/C(=C/c1ccccc1)C2=O	none
COCC(=O)Nc1ccc(S(=O)(=O)Nc2onc(C)c2C)cc1	eLon inh 62 (no result: RTF Ca sens act, LANA-H2B inh, Keap1-Nrf2 PPI, Cardiac RTF inh, LANA DNA inh) | eLon confirm inactive
Cc1ccc(NC(=O)CN(C)C(=O)Cc2ccc(Cl)c(Cl)c2)cc1	none
Cc1ccc(C2=[N+]([O-])C3(CCCCC/C3=N\NC(N)=O)N(O)C2(C)C)o1 (stereo unspecified)	none
Cc1ccc(-c2csc3nc(C)n(-n4cccc4)c(=O)c23)o1	eLon inh 20.7 | eLon confirm inactive
CCCCNC(=O)C1(C)CCN1C(=O)c1ccc(OC)c(F)c1 (stereo unspecified)	eLon inh 16 (no result: RTF Ca sens act, LANA-H2B inh, Keap1-Nrf2 PPI, Cardiac RTF inh, LANA DNA inh) | eLon confirm inactive
COc1cc(NC(=O)c2ccccn2)cc(OC)c1OC	none
COc1ccccc1-c1nc(COc2ccc(Cl)cc2Cl)no1	none (no result: LANA DNA inh)
CCn1nc(C)c(CN2CCc3c([nH]c4ccccc34)C2c2ccc(F)c(OC)c2)c1C (stereo unspecified)	none
Cc1ccc(N2C=Nc3ccc(C)c4nc(C)cc2c34)cc1	eLon inh 18 | eLon confirm inactive
O=C(Cc1ccc(Cl)cc1)Nc1ccc(S(=O)(=O)Nc2ncccn2)cc1	none
CCn1c(CSc2nnc3ccccn23)nc2cc(C(=O)O)ccc21	eLon inh 52 | eLon confirm 42
Cc1cc2cc(CNC(=O)c3cccs3)ccc2n1C	eLon inh 26.8, LANA-H2B inh 78.2 | eLon confirm inactive
O=C(CN1CCOCC1)Nc1ccc(OC(F)(F)F)cc1	none
C[C@H]1CN([C@@H](C)CO)C(=O)CCCn2nncc2CO[C@H]1CN(C)S(=O)(=O)c1cccc(F)c1	eLon inh 13 (no result: RTF Ca sens act, LANA-H2B inh, Keap1-Nrf2 PPI, Cardiac RTF inh, LANA DNA inh) | eLon confirm inactive
COC(=O)c1cc(C(=O)NNC(=O)c2ccc3c(c2)OCO3)cc([N+](=O)[O-])c1	none
CC1(OC(=O)c2cccs2)C(=O)C=C2C=C(C3CC3)OC=C2C1=O (stereo unspecified)	none
CC1CCCN(C(=O)CSc2nc3ncccc3[nH]2)C1 (stereo unspecified)	eLon inh 17 | eLon confirm inactive
CC1(C)CC(=O)C(C=Nc2cccnc2)=C(O)C1	none
COc1cccc(C(=O)NCc2ccc3c(c2)cc(C)n3C)c1	eLon inh 31.0 | eLon confirm inactive
C[C@@H]1CN([C@@H](C)CO)C(=O)c2c(c3ccccc3n2C)-c2ccccc2CO[C@H]1CN(C)C(=O)[C@H](C)c1ccccc1	none (no result: RTF Ca sens act, LANA-H2B inh, Keap1-Nrf2 PPI, Cardiac RTF inh, LANA DNA inh)
CSCCC(NS(=O)(=O)c1cccc(C(F)(F)F)c1)C(=O)N1CCN(C(=O)c2ccco2)CC1 (stereo unspecified)	eLon inh 52 (no result: LANA-H2B inh) | eLon confirm inactive
CCCCc1ncc(CN2CCC(n3nccc3NC(=O)C(OC)c3ccccc3)CC2)[nH]1 (stereo unspecified)	none
CCCCc1ncc(CN2CCC(n3nccc3NC(=O)c3ccccc3Cl)CC2)[nH]1	eLon inh 19.4 | eLon confirm inactive
CCOC(=O)c1c(NC(=O)COC(=O)CCCOc2ccc(OC)cc2)sc(C(=O)N(C)C)c1C	none (no result: LANA-H2B inh)
c1ccc(-c2noc(C34CC5CC(CC(C5)C3)C4)n2)cc1	none
CC1CCCCC1NC(=O)CN1C(=O)c2cccc(N)c2C1=O (stereo unspecified)	eLon inh 16.8 (no result: LANA-H2B inh) | eLon confirm 25.5
CCc1ccccc1Nc1nc(N)nc(CSc2nnc3ccccn23)n1	eLon inh 61.6 | eLon confirm inactive
Cc1cc(NC(=O)c2coc(=O)c(Br)c2)ccc1C(C)C	eLon inh 24.3 (no result: RTF Ca sens act, Cardiac RTF inh) | eLon confirm 18.9
CS(=O)(=O)c1[nH]nc(-c2ccccc2)c1C#N	none
CCC(C)/C=C/C1=CC2=C(Cl)C(=O)C3(C)OC(=O)C(C(=O)C(C)C(C)O)C3C2=CO1 (stereo unspecified)	none
Cc1cc2cc(CNC(=O)c3ccc(S(=O)(=O)N4CCCC4)cc3)ccc2n1C	eLon inh 23.4 | eLon confirm inactive
CCOc1ccccc1NC(=O)COc1ccc2ccc(=O)oc2c1	none
COc1ccc(COc2ccc(S(=O)(=O)N3CCCC3)cc2C(N)=O)cc1F	none
O=C(CNc1ccccc1F)Nc1cccc2ccccc12	none
CC(=O)N1c2ccc(S(=O)(=O)N3CCC(C(=O)Nc4cccc(C(F)(F)F)c4)CC3)cc2CC1C (stereo unspecified)	eLon inh 28 | eLon confirm inactive
CC(=O)N1CC=C2C(C#N)=C(N)C(C#N)(C#N)[C@H](c3ccoc3)[C@H]2C1	eLon inh 30.9 | eLon confirm inactive
O=C(NCC1CC1)c1ccc2c(c1)S(=O)(=O)c1cc(Cl)ccc1C2=O	none
CCOC(=O)C1Nc2c(F)cc(C)cc2C2c3ccccc3CC12 (stereo unspecified)	none
Nc1ccc(C(=O)O)c(O)c1	none
C[C@@H]1O[C@@H]1P(=O)(O)O	none
COc1ccc(-c2nnc(SCC(=O)N3CCOCC3)o2)cc1OC	eLon inh 14 | eLon confirm inactive
CCOP(=O)(OCC)C(NC(=O)c1cc([N+](=O)[O-])cc([N+](=O)[O-])c1)C(F)(F)F (stereo unspecified)	eLon inh 20.7 | eLon confirm 24.4

Screening data as filed in PubChem.
